Results reported in publication PMC4336329 (PLoS ONE, 2015).
Out of some 310,000 compounds screened, about 14,000 (4.5%) showed an effect of 50% or more. Effects have a minus sign here. Only a selection was taken, and strong results are over-represented in it overall.

These molecules were tested against human ether-à-go-go-related gene (hERG) potassium channel (human, UniProt Q12809) (assay: primary screen, population patch clamp on CHO cells stably expressing hERG; higher = less effect of the substance).
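Further: peak tail current of the secondary pulse compared with the same well before compound.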

Chain of human ether-à-go-go-related gene (hERG) potassium channel (Q12809 whole entry, looked up): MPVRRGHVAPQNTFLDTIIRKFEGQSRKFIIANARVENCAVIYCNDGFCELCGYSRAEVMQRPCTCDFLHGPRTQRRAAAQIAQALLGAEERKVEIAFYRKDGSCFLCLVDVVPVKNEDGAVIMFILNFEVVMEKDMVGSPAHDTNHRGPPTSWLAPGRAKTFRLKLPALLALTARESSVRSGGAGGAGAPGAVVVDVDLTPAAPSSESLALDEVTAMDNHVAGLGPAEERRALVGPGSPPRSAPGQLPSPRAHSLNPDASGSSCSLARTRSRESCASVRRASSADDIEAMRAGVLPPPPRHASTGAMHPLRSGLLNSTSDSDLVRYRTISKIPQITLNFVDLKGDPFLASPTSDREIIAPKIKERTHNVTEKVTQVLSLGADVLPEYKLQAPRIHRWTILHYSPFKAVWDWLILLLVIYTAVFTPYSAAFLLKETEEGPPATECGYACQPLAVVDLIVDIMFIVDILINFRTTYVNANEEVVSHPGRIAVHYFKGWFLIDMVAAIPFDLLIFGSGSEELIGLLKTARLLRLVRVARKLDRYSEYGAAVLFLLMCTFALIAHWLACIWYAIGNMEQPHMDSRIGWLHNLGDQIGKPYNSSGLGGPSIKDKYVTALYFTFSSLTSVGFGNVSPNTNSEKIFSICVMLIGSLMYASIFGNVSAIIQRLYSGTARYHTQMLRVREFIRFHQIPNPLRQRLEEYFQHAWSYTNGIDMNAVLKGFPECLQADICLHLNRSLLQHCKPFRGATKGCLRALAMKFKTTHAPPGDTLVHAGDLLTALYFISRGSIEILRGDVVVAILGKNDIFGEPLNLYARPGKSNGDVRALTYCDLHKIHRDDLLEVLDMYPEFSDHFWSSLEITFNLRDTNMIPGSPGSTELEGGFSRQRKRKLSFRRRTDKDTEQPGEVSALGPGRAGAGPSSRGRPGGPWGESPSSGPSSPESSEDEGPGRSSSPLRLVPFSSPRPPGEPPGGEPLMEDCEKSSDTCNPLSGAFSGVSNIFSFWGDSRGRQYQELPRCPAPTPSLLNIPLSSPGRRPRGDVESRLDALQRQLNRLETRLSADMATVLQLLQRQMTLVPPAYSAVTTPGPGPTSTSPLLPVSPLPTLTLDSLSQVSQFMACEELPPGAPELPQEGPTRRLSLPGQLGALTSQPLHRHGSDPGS

Row | SMILES | hERG current change (%, negative = inhibition) at 10uM [%]
1 | CC1=NN(C(N)=S)C(=O)C1N=Nc1c(Br)cc(Br)cc1Br (centres unmarked) | -8.08
2 | Nn1c(Cc2cccc3ccccc23)nnc1SC1CCOC1=O (centres unmarked) | -0.158
3 | CCCCCCn1c(N)c(C(=O)NCCN2CCOCC2)c2nc3ccccc3nc21 | -8.61
4 | O=C(NC1CCN(Cc2ccccc2)CC1)c1ccc(Oc2cc(Cl)cc(Cl)c2)o1 | -6.95
5 | COc1cc(CN(CCN(C)C)Cc2ccccc2)ccc1OCc1ccccc1.O=C(O)C(=O)O | -31
6 | CCCCNC(=O)c1cc2c(=O)n3cccc(C)c3nc2n(CCN2CCOCC2)c1=N | -86
7 | CCOc1ccccc1/C=N/Nc1cc(C)nc2ccc(C)cc12 | 8.9
8 | Cc1ccc(/C=C/C(=O)NCCCN2CCN(CCCNC(=O)/C=C/c3ccc(C)cc3)CC2)cc1 | -0.473
9 | CC(C)CN1C(=O)C(=O)N(CC(=O)c2ccc[nH]2)C1=O | 1.48
10 | O=C(N/N=C\c1ccco1)Nc1cccc(Cl)c1 | -5.83
11 | COc1ccc(CCN(C)CCC(=O)Nc2c(C)cc(C)cc2C)cc1OC | -58.8
12 | O=C1OCC(CO)(CO)N=C1NNc1ccc(Cl)c(Cl)c1 | 8.16
13 | CCOP(=O)(c1ccccc1)c1nc(-c2ccccc2C)oc1N1CCCCC1 (centres unmarked) | 0.633
14 | CCn1cc(S(=O)(=O)N2CCCC2)cn1 | 8.1
15 | COC(=O)c1sccc1NC(=O)c1ccccc1F | 15.3
16 | COc1cc(OC)c2ccc(=O)oc2c1C(CCN1CCCC1)c1ccc(N(C)C)cc1 (centres unmarked) | -24.1
17 | CC1(C)CC(N2CCOCC2)=CC(=[N+]2CCOCC2)C1.[I-] | 8.01
18 | O=C(O)CC(NS(=O)(=O)c1cccc2nsnc12)c1ccc(F)cc1 (centres unmarked) | -17.2
19 | O=C(NNC(=O)C1CCN(Cc2ccccc2)CC1)c1cccc(Cl)c1 | -14
20 | CCOC(=O)N(Cc1ccccc1)Cc1ccc(C(=O)N[C@@H](Cc2ccccc2)C(=O)O)cc1 | 13.8
21 | CCOc1ccc(S(=O)(=O)NCCC(=O)N2CCN(Cc3ccccc3)CC2)cc1 | -54.2
22 | C/C(=N\NC(=S)NCC(C)(C)C)c1cc(F)cc(F)c1O | 17.2
23 | CN(CCC#N)C(=O)COC(=O)c1ccccc1OCc1ccccc1Cl | 1.72
24 | CCCNC(=O)c1onc(CSc2ccc(Cl)cc2)c1C(=O)NCC1CC1 | -8.67
25 | CCCCOC(=O)C1=C(C)NC(=O)NC1c1ccc(N(C)C)cc1 (centres unmarked) | 21.7
26 | CC(=O)c1cccc(Nc2cc(C)nc3ccc(C)cc23)c1.Cl | -65.2
27 | Cc1ccc(-c2cc(-c3ccc(C)cc3)[n+](C)o2)cc1.[O-][Cl+3]([O-])([O-])[O-] | -68.4

Row | SMILES | hERG current change (%, negative = inhibition) at 10uM [%]
28 | O=C(NCCN1CCCC1=O)C1CCC(=O)N(CCc2cccc(F)c2)C1 (centres unmarked) | 9.49
29 | O=C(O)c1ccc(/C=C2\SC(=S)N(NC(=O)c3ccccc3[N+](=O)[O-])C2=O)cc1 | 12.4
30 | COc1ccccc1CN1C[C@@H]2C[C@@H](c3ccc(Cl)cc3)N3CCC[C@@]23C1=O | -44.1
31 | CN(C)/C=C1\C(=O)NN=C1C(F)(F)F | 4.44
32 | Cn1c(CCC(=O)Nc2cc(S(C)(=O)=O)ccc2Cl)nc2cc(S(=O)(=O)N3CCOCC3)ccc21 | -25.4
33 | COC(=O)c1c(C(=O)OC)c(-c2ccc(C)cc2)n2c1CS(=O)C2 (centres unmarked) | -53.8
34 | COc1ccccc1N1CCN(CCN2C(=O)CC(=C3c4ccccc4-c4ccccc43)C2=O)CC1.Cl | 0.408
35 | COc1ccccc1N1CCN(C(=O)CSc2ncccc2-c2nc3ccccc3[nH]2)CC1 | -23.7
36 | Cc1c(C)n(-c2ccccc2)c2ncnc(NCCCN(C)C)c12 | 0.841
37 | N#Cc1nc(-c2ccccc2Cl)oc1N1CCOCC1 | -4.51
38 | COc1ccc(/C=N/NC(=O)C(C)Sc2ccccn2)cc1[N+](=O)[O-] (centres unmarked) | -7.8
39 | CCCCCn1c(SCCCC)nc2c1c(=O)[nH]c(=O)n2C | -3.74
40 | O=[N+]([O-])c1ccc2c(OCc3nnc(-c4ccccc4Br)o3)ncnc2c1 | -74.1
41 | COc1cccc(NC(=O)c2nn(C)c3c2CS(=O)(=O)c2ccccc2-3)c1 | 8.68
42 | CC(=O)Nc1ccc(N(C(=O)Cc2cccs2)C(C(=O)NC2CCCC2)c2ccncc2)cc1 (centres unmarked) | 9.17
43 | CCCCCCn1nc(C(=O)N(CCOC)c2c(N)n(CCCC)c(=O)[nH]c2=O)c2ccccc2c1=O | -1.87
44 | Cc1ccc(N(C(=O)c2csnn2)C(C(=O)NC2CCCCC2)c2cccnc2)c(C)c1 (centres unmarked) | -5.38
45 | CCOC(=O)c1cnc2ccc(OCC)cc2c1NCCCN1CCOCC1.Cl | -75.6
46 | COn1c(-c2ccc(Cl)cc2)nc2ccc(Cl)cc21 | -4.56
47 | COc1ccc(-c2nc3cnccn3c2NCc2ccccc2)cc1SC1CCCCC1.O=C(O)C(F)(F)F | 2.68
48 | Cc1ccc(N2CCN(C(=O)C3CCCN(c4ncnc5c4nc4n5CCCCC4)C3)CC2)c(C)c1 (centres unmarked) | -7.35
49 | O=C(c1ccc(CS(=O)Cc2ccccc2Cl)o1)N1CCN(c2cccc(Cl)c2)CC1 (centres unmarked) | -41.8
50 | O=C(NCCCn1ccnc1)/C(=C/c1cccs1)NC(=O)c1ccco1 | -50.8
51 | CN(CCNC(=O)C1CCCN(c2ncnc3c2nc2n3CCCCC2)C1)Cc1ccccc1 (centres unmarked) | -29.1
52 | Cc1ccc2[nH]c(=O)c(CN(Cc3ccccc3)C(=S)NCCCN(C)C)cc2c1 | -24.9
53 | CCCCN(C(=O)c1ccc(S(=O)(=O)N2CCCC2)cc1)C1CCS(=O)(=O)C1 (centres unmarked) | -0.0452
